Inconclusive results are not listed. Activity calls are given as the source filed them. The call rests on the fitted dose curve; in most records, active means well fitted curve in the direction sought with a large enough effect; inconclusive means small, poorly fitted or top-dose-only effect, or another doubt; inactive means no such curve, though single readings can be large; an effect the other way counts as inactive or inconclusive.
Tests used:
[1] = OV-KATE Cancer Cell Toxicity qHTS against the NCATS CANVASS Library (AID 1347345)
In short: (§1)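 Quantitative HTS format: an 11-concentration series was applied to 1000 cells/well following a 4-hour attachment. Cultures ran 72 hours before ATP luminescence detection by CellTiter-Glo.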

[2] = HPAF-II Cancer Cell Toxicity qHTS against the NCATS CANVASS Library (AID 1347346); further: nearly all actives have a fitted effect of over 55% in size
In short: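 HPAF-II cells were seeded at 1000 cells/well, allowed to settle for 4 h at 37 degrees C, then exposed to compounds in an 11-point series for 72 h. Viability was read by CellTiter-Glo luminescence.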

[3] = UWB1.289 Cancer Cell Toxicity qHTS against the NCATS CANVASS Library (AID 1347347); further: nearly all actives have a fitted effect of over 60% in size
In short: as §1

[4] = OV-SAHO Cancer Cell Toxicity qHTS against the NCATS CANVASS Library (AID 1347348); further: nearly all actives have a fitted effect of over 55% in size
In short: as §1

[5] = Panc-1005 Cancer Cell Toxicity qHTS against the NCATS CANVASS Library (AID 1347349); further: nearly all actives have a fitted effect of over 60% in size
In short: as §1

[6] = SW1088 Cancer Cell Toxicity qHTS against the NCATS CANVASS Library (AID 1347350); settings: SW1088 viability, CellTiter-Glo luminescence, 72 h; at 38.3 µM (top of the series); further: nearly all actives have a fitted effect of over 75% in size
In short: as §1

[7] = U-118MG Cancer Cell Toxicity qHTS against the NCATS CANVASS Library (AID 1347351)
In short: as §1

[8] = COV-362 Cancer Cell Toxicity qHTS against the NCATS CANVASS Library (AID 1347352)
In short: (§2)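 Cells were seeded at 1000 per well and allowed to settle 4 hours at 37 degrees C before pin transfer of compounds as an 11-point series. Viability was read by CellTiter-Glo luminescence after 72 hours' exposure.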

[9] = A2780 Cisplatin Sensitive Ovarian Cancer Cell Toxicity qHTS against the NCATS CANVASS Library (AID 1347353); settings: A2780 ovarian cancer viability, ATPLite luminescence, 72 h; at 46.1 µM (top of the series); further: nearly all actives have a fitted effect of over 60% in size
In short: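 A2780 cisplatin-sensitive cells (750 per well) were seeded, left 4 h at 37 °C, then pin-dosed in an 11-point series. After 72 h at 37 °C/5% CO2, viability was measured as ATPLite luminescence.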

[10] = UWB1.289-WTBRCA1 Cancer Cell Toxicity qHTS against the NCATS CANVASS Library (AID 1347354)
In short: as §2

[11] = HEK-293 Cancer Cell Toxicity qHTS against the NCATS CANVASS Library (AID 1347355); settings: HEK-293 viability, CellTiter-Glo luminescence, 72 h; at 46.1 µM (top of the series); further: nearly all actives have a fitted effect of over 65% in size
In short: as §2

[12] = HPAF-II 24hr Apoptosis Induction qHTS against the NCATS CANVASS Library (AID 1347356)
In short: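 HPAF-II cells (500/well) in DMEM + 10% FBS were treated with an 11-point compound series for 24 hours at 37 degrees C. Caspase-3/7 activity was then read by Caspase-Glo DEVD luminescence after 15 min.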

[13] = HEK293 18hr Apoptosis Induction qHTS against the NCATS CANVASS Library (AID 1347357)
In short: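 Natural products applied to HEK293 for 18 hr; Caspase-Glo 3/7 readout.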

[14] = HPAF-II 12hr Apoptosis Induction qHTS against the NCATS CANVASS Library (AID 1347358)
In short: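 HPAF-II cells (500/well, DMEM + 10% FBS) were exposed to compounds for 12 hours at 37 degrees C. Caspase-3/7 activity was then read by Caspase-Glo 3/7 luminescence after 15 min at room temperature.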

[15] = HEK293 24hr Apoptosis Induction qHTS against the NCATS CANVASS Library (AID 1347359)
In short: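 HEK293 cells (500/well, DMEM + 10% FBS) were exposed to compounds in an 11-point series for 24 hours at 37 degrees C, then caspase-3/7 activity was read by Caspase-Glo DEVD luciferase luminescence after 15 min.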

[16] = HPAF-II 18hr Apoptosis Induction qHTS against the NCATS CANVASS Library (AID 1347360)
In short: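 Luminescent DEVD-substrate signal, proportional to caspase activity, is measured in HPAF-II cells after 18-hour treatment across a concentration series; doxorubicin serves as control.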

[17] = HEK293 12hr Apoptosis Induction qHTS against the NCATS CANVASS Library (AID 1347361)
In short: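 Luminescent caspase-3/7 signal, proportional to enzyme activity, was recorded from HEK293 cultures in DMEM + 10% FBS treated for 12 hours with titrated natural products (11 points). Doxorubicin (0.1nM - 4uM) served as control.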

[18] = tested on: NAD(P)H diaphorase (Clostridium kluyveri); experiment: Diaphorse counterscreen qHTS: Assay Interference Panel against the NCATS CANVASS Library (AID 1347362)
In short: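 Clostridium kluyveri diaphorase in PBS with 0.01% Tween-20 was preincubated 15 min at room temperature in the dark with compounds (11-point series). Resorufin fluorescence (ex 525/20, em 598/25) was read 5 min after adding resazurin/NADH.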

[19] = target: Luciferin 4-monooxygenase (Photinus pyralis) (UniProt P08659); experiment: Firefly luciferase counterscreen qHTS: Assay Interference Panel against the NCATS CANVASS Library (AID 1347363)
Chain of Luciferin 4-monooxygenase (Photinus pyralis) (P08659 whole entry, looked up): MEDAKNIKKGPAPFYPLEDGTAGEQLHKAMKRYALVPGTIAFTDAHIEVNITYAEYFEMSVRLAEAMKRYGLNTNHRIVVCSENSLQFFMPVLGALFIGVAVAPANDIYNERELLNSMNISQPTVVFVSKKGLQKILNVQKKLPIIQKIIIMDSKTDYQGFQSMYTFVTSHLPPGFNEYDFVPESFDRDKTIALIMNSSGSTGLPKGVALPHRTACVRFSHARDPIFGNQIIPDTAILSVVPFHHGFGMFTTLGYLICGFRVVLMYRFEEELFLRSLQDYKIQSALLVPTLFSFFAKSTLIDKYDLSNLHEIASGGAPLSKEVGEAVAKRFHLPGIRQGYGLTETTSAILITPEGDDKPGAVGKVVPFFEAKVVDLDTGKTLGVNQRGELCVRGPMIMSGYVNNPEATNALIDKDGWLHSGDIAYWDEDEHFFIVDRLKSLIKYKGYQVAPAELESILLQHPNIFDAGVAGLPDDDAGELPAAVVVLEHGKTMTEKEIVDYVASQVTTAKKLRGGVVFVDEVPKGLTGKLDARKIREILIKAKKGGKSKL
In short: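 Purified P. pyralis luciferase was added to compounds (11-point series) preincubated 15 min at room temperature with substrate containing 0.013 mM D-luciferin and 0.013 mM ATP; luminescence was read after 5 min.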

[20] = KB-8-5-11 Cancer Cell Toxicity qHTS against the NCATS CANVASS Library (AID 1347364); further: nearly all actives have a fitted effect of over 75% in size
In short: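 KB-8-5-11 cells (500/well) in DMEM + 10% FBS were exposed to compounds in an 11-point qHTS series for 72 hr at 37C, 5% CO2. Viability was read by CellTiter-Glo luminescence.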

Measured: outcome

NCCc1c[nH]c2ccccc12
inactive: all assays above

NCCc1c[nH]c2ccc(O)cc12
not listed: [18]
inactive: all other assays above
